A short description of the assay: qHTS drug screen for cell cycle checkpoint inhibitors in PARPi-resistant BRCA-mutant ovarian cancer cell lines. (AID 1963452). As to conditions: PEO1/OlaR viability, CellTiter-Glo luminescence, 96 h; for Z-AUC: stronger effect = lower value. From the text: Women's Malignancies Branch, Center for Cancer Research (CCR),
National Cancer Institute (NCI), National Institutes of Health (NIH), Bethesda, MD
Poly (ADP-ribose) polymerase inhibitors (PARPis) have changed the treatment paradigm in breast cancer gene (BRCA) - mutant high-grade serous ovarian carcinoma (HGSC). However, most patients eventually develop resistance to PARPis, highlighting an unmet need for improved therapeutic strategies. Using high-throughput drug screens, we identified ataxia telangiectasia and rad3-related protein/checkpoint kinase 1 (CHK1) pathway inhibitors as cytotoxic and further validated the activity of the CHK1 inhibitor (CHK1i) prexasertib in PARPi-sensitive and -resistant BRCA-mutant HGSC cells and xenograft mouse models. CHK1i monotherapy induced DNA damage, apoptosis, and tumor size reduction. We then conducted a phase 2 study (NCT02203513) of prexasertib in patients with BRCA-mutant HGSC. The treatment was well tolerated but yielded an objective response rate of 6% (1 of 17; one partial response) in patients with previous PARPi treatment. […] BRCA reversion mutation in previously PARPi-treated BRCA-mutant patients was not associated with resistance to CHK1i.
Among others, 1082 oncology drugs, both approved and investigational, were prioritized based on their status in clinical trial development. […] Drugs with average Z-AUC values less than -1.0 in all three cell lines were classified as "hits" resulting in 151 oncology drug hits. The screen also confirmed cross-resistance between olaparib and other PARPis (rucaparib, niraparib, and talazoparib) in PARPi-resistant PEO1/OlaR and PEO4.
[1] G. L. Lin, K. M. Wilson, M. Ceribelli, B. Z. Stanton, P. J. Woo, S. Kreimer, E. Y. Qin, X. Zhang, J. Lennon, S. Nagaraja, P. J. Morris, M. Quezada, S. M. Gillespie, D. Y. Duveau, A. M. Michalowski, P. Shinn, R. Guha, M. Ferrer, C. Klumpp-Thomas, S. Michael, C. McKnight, P. Minhas, Z. Itkin, E. H. Raabe, L. Chen, R. Ghanem, A. C. Geraghty, L. Ni, K. I. Andreasson, N. A. Vitanza, K. E.Warren, C. J. Thomas, M. Monje, Therapeutic strategies for diffuse midline glioma from high-throughput combination drug screening. Sci. Transl. Med. 11, (2019).
[2] T. M. Yamamoto, A. McMellen, Z. L. Watson, J. Aguilera, R. Ferguson, E. Nurmemmedov, T. Thakar, G. L. Moldovan, H. Kim, D. M. Cittelly, A. M. Joglar, E. P. Brennecke, H. Wilson, K. Behbakht, M. J. Sikora, B. G. Bitler, Activation of Wnt signaling promotes olaparib resistant ovarian cancer. Mol. Carcinog. 58, 1770 - 1782 (2019).
PROTOCOL TABLE (as described by Inglese J, Shamu CE and Guy RK. 2007)
SEQUENCE No. (e.g., 1, 2, 3, etc.); […] (e.g., Cells, Incubation, Reagent, etc.); VALUE; DESCRIPTION.
1; Compounds; 20nL; 1536-well white tissue culture-treated plates.
2; Cells; 5 uL; PEO1, PEO4, and PEO1/OlaR cells at 600 cells per well.
3; Incubation; 96 hr; 37C, 95% humidity, 5% CO2.
4; Reagent; 3 uL; CellTiter-Glo (Promega).
5; Incubation; 15 min; room temperature.
6; Detection; Luminescence, PHERAstar (BMG Labtech) plate reader.
NOTES (numbers refer to Sequence numbers above)
1. MIPE 5.0 compounds were acoustically dispensed by Echo Acoustic Liquid Handler (Beckman Coulter Life Sciences). Each compound was plated at an 11-point concentration range with 1:3 dilution. Bortezomib, a proteasome inhibitor (final concentration, 20 uM), was used as a positive.
2. PEO1, PEO4, and PEO1/OlaR were trypsinized and dispensed in 5 uLof growth medium using a Multidrop Combi dispenser at a density of 600 cells per well to allow compounds to be present during the exponential growth phase.
3. Plates were incubated for 96 hours at standard incubator conditions and covered by a stainless steel gasketed lid to prevent evaporation.
4. Three microliters of CellTiter-Glo (Promega) were added to each well.
5. Plates were incubated at room temperature for 15 min with a stainless-steel lid in place.
6. Luminescence readings were taken using PHERAstar (BMG Labtech). […]
In general terms: In qHTS, concentration-response curves come from the screen itself.

[1] abbreviates: measured here: PEO1 parental Z-AUC.

Each structure is given as a SMILES string. Active and inactive are the calls of the source. The call rests on the fitted dose curve.
Potency means the concentration at half of the fitted maximal effect.

Turning to `Cc1cc(Nc2nc(N[C@@H](C)c3ncc(F)cn3)ncc2Cl)n[nH]1`, the Potency is 12.3 µM (active). Under setting [1], the Z-AUC was -1.18. For the same molecule, under “measured here: PEO4 Z-AUC”, the Z-AUC is -1.3.
As to `N#CC[C@H](C1CCCC1)n1cc(-c2ncnc3[nH]ccc23)cn1`, the Z-AUC is 0.476 (inactive). Further, under setting [1], the Z-AUC was 0.0833. Moreover, where the note is “measured here: PEO4 Z-AUC”, the Z-AUC was 0.752.
The like results for `COc1c(Cl)cc2c([nH]c3cnccc32)c1NC(=O)c1cccnc1C` were, in that order, 1.1 (inactive), 0.859 and 0.857.
Take `COc1ccccc1-c1cccc(-c2c(O)c3cc(C#N)c(Cl)cc3[nH]c2=O)c1`: the Z-AUC was 0.395 (inactive). Under setting [1], the Z-AUC came to 0.311. Also, the Z-AUC (measured here: PEO4 Z-AUC) amounted to 0.381.
`CC(C)C[C@H](NC(=O)[C@@H](O)[C@H](N)Cc1ccccc1)C(=O)O`: the Z-AUC is 0.8 (inactive). In addition, the Z-AUC under setting [1] is 0.368. For the same molecule, the Z-AUC (measured here: PEO4 Z-AUC) was 0.252.
For `COc1ccc2c3n(c(=NC(=O)c4cccnc4)nc2c1OC)CCN3` the same measures were -0.738 (inactive), -0.328 and -0.378.
The like results for `Nc1nc2ccc(OC(F)(F)F)cc2s1` were, in that order, -0.346 (inactive), -0.387 and 0.245.
For `CCn1cc(C(=O)O)c(=O)c2cc(F)c(N3CCNC(C)C3)c(F)c21` (configuration not stated) the same measures were -0.481 (inactive), -0.703 and -0.581.
Consider `CCCC(CCC)C(=O)O`, for which the Z-AUC was 0.56 (inactive). Under setting [1], the Z-AUC turned out to be 0.704. In addition, the Z-AUC (measured here: PEO4 Z-AUC) is 0.624.
On to `CC(C)(C)OC(=O)CN(Cc1ccc(Cl)cc1)Cc1ccc([N+](=O)[O-])s1`, for which the Z-AUC is 0.709 (inactive). Further, under setting [1], the Z-AUC worked out at 0.527. Besides, the Z-AUC (measured here: PEO4 Z-AUC) is 0.345.
The like results for `CCCCCCCc1ccc(CCc2cccc(O)c2C(=O)O)cc1` were, in that order, 1.13 (inactive), 0.41 and 0.518.
On to `O=C(Nc1nc2ccccc2n1CCN1CCOCC1)c1cccc([N+](=O)[O-])c1`, for which the Z-AUC is 1.54 (inactive). The Z-AUC under setting [1] amounted to 1.06. Besides, the Z-AUC (measured here: PEO4 Z-AUC) is 1.04.
The like results for `NC(N)=NC(=O)c1nc(Cl)c(N)nc1N` were, in that order, -0.792 (inactive), -0.971 and -0.392.
The like results for `Oc1ccc(C2CNCCc3c2cc(O)c(O)c3Cl)cc1` (configuration not stated) were, in that order, 1.23 (inactive), 1.1 and 1.

For the origin of these results see PubChem BioAssay (NCATS).
